An excerpt weighted towards active compounds, which were near 3.9% of everything screened.
BRCA1 expr up: increases BRCA1 expression; MCF7-BRCA1-FFLuc reporter, luminescence, 48 h; response scale: scaled: vehicle 0%, 10 µM genistein 100%; Potency, µM (doses to about 46.1 µM), usual class: activators; 380,000 compounds, 1.1% hits; AID 624202; further: nearly all actives have a fitted effect of over 80% in size
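Quantitative HTS in MCF7 cells stably reporting BRCA1 expression via firefly luciferase. Compound treatment lasts 48 h at 37 °C in phenol-red free MEM. Activation is expressed relative to genistein at 10 microM and DMSO.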
PLK1 PBD inh: inhibitors of human PLK1 polo-box domain binding; 360,000 compounds, 2.8% hits; Potency, µM, most hits filed as inhibitors; Plk1 PBD binding of FITC phosphopeptide, fluorescence polarization; further: series mostly up to about 57 µM; nearly all actives have a fitted effect of over 65% in size
Target sequence (P53350 whole entry, looked up, the tested form may be a part): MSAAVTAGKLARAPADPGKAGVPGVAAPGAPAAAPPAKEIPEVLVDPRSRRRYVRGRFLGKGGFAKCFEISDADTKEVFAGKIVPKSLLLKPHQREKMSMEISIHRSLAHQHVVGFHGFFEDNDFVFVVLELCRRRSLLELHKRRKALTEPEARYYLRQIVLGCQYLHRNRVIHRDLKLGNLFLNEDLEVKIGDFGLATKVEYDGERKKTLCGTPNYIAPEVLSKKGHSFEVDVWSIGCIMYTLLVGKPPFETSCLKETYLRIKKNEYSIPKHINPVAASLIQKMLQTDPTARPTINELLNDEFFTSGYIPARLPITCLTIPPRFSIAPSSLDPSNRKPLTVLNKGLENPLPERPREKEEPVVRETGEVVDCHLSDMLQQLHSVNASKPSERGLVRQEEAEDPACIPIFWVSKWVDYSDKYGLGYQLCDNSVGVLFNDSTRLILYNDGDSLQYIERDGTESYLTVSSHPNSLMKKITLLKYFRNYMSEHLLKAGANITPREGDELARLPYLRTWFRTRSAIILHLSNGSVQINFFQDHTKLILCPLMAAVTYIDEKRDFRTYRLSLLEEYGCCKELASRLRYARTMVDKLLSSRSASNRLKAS
VDR inh: vitamin D3 receptor (human) inhibition; P11473; VDR-SRC2-3 peptide fluorescence polarization, 2 h; Potency, µM, most hits filed as inhibitors; 400,000 compounds, 0.93% hits
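After 23 nl compound addition and a short centrifugation, plates sat for 2 hours at ambient temperature; polarization of fluorescence then indicated loss of VDR binding to peptide SRC2-3.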
Tb PFK inh: T. brucei PFK enzyme inhibition. O15648. T. brucei PFK, ADP-Glo luminescence. Potency, µM (titrated, usually from 57.5 µM), hits mostly inhibitors. 330,000 compounds, 0.17% hits; further: nearly all actives have a fitted effect of over 60% in size
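ADP-Glo luminescence quantified ADP after 45 min at room temperature, with 1.25 nM T. brucei PFK, 0.1 mM ATP and 0.5 mM fructose-6-phosphate in pH 8.0 TEA buffer. qHTS titrations up to 57 µM; curves classified by quality.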
Large screens that a line does not name were inactive; ! = not active in a repeat. The call rests on the fitted dose curve; in most records, active means well fitted curve in the direction sought with a large enough effect; inconclusive means small, poorly fitted or top-dose-only effect, or another doubt; inactive means no such curve, though single readings can be large; an effect the other way counts as inactive or inconclusive.

CCOC(=O)c1ccc(-n2c(-c3ccc(C)cc3)c(C)n3c4c(=O)n(C)c(=O)n(C)c4nc23)cc1	none (no result: PLK1 PBD inh, Tb PFK inh)
CCOC(=O)C1(Cc2cccc(Cl)c2)CCCN(C(=O)c2ccco2)C1 (centres undefined)	PLK1 PBD inh 13µM, VDR inh inconclusive
Cc1oc(-c2ccc(Cl)cc2)nc1CSc1nnc(C)n2c1cc1sccc12	none (no result: BRCA1 expr up, PLK1 PBD inh, Tb PFK inh)
CCOC(=O)c1ccc(Cn2c(-c3ccccc3)nnc2-c2ccccc2)o1	PLK1 PBD inh 24µM, Tb PFK inh inconclusive
CN1CC(O)(C(O)C(O)C(O)CO)SC1=S (centres undefined)	PLK1 PBD inh 21µM (no result: VDR inh, Tb PFK inh)
Cc1ccc(Nc2nc(COC(=O)C3CC3)cs2)cc1	BRCA1 expr up 10µM
CCSc1nc2c([nH]c3ccccc32)c(=O)n1-c1ccc(F)cc1	none (no result: PLK1 PBD inh, Tb PFK inh)
CCCCNC(=O)CCCN1C(=O)CCn2nc(-c3cccn3C)cc21	none (no result: BRCA1 expr up, PLK1 PBD inh, Tb PFK inh)
CCOC1=C2[C@@H](CN(S(=O)(=O)c3ccc(C)cc3)[C@H]2c2ccccc2Cl)[C@H]2C(=O)N(Cc3ccccc3)C(=O)[C@H]2C1	none (no result: VDR inh, Tb PFK inh)
COc1ccc(N2CC(C(=O)Nc3nnc(C4CCCCC4)s3)CC2=O)cc1 (centres undefined)	PLK1 PBD inh 29.9µM, VDR inh inconclusive
Cc1ccc(/C=N/n2nnnc2N)cc1	BRCA1 expr up 6.3µM (no result: Tb PFK inh)
C=CCN1C(c2ccccc2)=CS/C1=C(/C#N)c1nnc(N2CCOCC2)n1-c1ccccc1	PLK1 PBD inh 21µM
Cc1ccc(OCC(=O)Nc2cc(NC(=O)COc3ccc(C)cc3)cc(C(=O)O)c2)cc1	none
CCOC(=O)c1cc(CC)sc1NC(=O)C1CC1	none
COc1cc(C)c(S(=O)(=O)N2CCCC2)cc1C(C)C	PLK1 PBD inh 27µM
O=C(CCC(=O)N1CCN(S(=O)(=O)c2ccc([N+](=O)[O-])cc2)CC1)N1CCOCC1	none
COc1ccc(Br)cc1C1CC(=O)N2CN(Cc3ccccc3)CSC2=C1C#N (centres undefined)	PLK1 PBD inh inconclusive, VDR inh 70.8µM
COc1ccc(-c2ccc(OC)cc2)cc1	none
COc1ccc(-c2c[n+]3c(n2-c2ccc(C)cc2)CCCCC3)cc1	none
O=[N+]([O-])c1cccc(NN=Nc2ccccc2)c1	none
COc1ccc(Nc2nc(-c3cccs3)cs2)c(OC)c1	none
CC(C)CCNC(=O)C(=O)Nc1ccccc1	BRCA1 expr up 8.9µM
O=C(N/N=C/c1ccc2c(c1)OCO2)c1cc(-c2ccc(F)cc2)nc2ccccc12	none
COc1ccc(-c2nc3n(n2)C(c2ccc(OC)c(OC)c2)C(C(=O)Nc2cccnc2)=C(C)N3)cc1 (centres undefined)	none (no result: BRCA1 expr up, PLK1 PBD inh, Tb PFK inh)
NC(=O)c1c(NC(=O)C2CC=CCC2C(=O)O)sc2c1CCCCC2 (centres undefined)	PLK1 PBD inh 26.7µM, VDR inh 70.8µM, Tb PFK inh inconclusive
O=C1CC(Sc2nnc(-c3ccccc3)o2)C(=O)N1c1ccccc1 (centres undefined)	PLK1 PBD inh inconclusive
Cc1ccc(C)n1-c1ccc(C(=O)O)cc1	Tb PFK inh 10.7µM (no result: BRCA1 expr up, PLK1 PBD inh, VDR inh)
CC(=O)c1ccc(Nc2ccc(-c3ccccc3C)nn2)cc1	BRCA1 expr up 6.31µM, PLK1 PBD inh inconclusive
COc1cc(OC)c(C(=O)c2ccccc2[N+](=O)[O-])c(OC)c1	none (no result: VDR inh, Tb PFK inh)
Cc1ccc(S(=O)(=O)N2[C@@H](c3ccccc3)C(C(=O)O)=CC[C@H]2c2ccc(Cl)cc2)cc1	PLK1 PBD inh 23.8µM, VDR inh inconclusive
CCCN1CNc2c(c(=O)[nH]c(=S)n2CCc2ccc(OC)cc2)C1	none (no result: PLK1 PBD inh, Tb PFK inh)
O=C(c1ccco1)N1CCCC(Nc2ccc3c(c2)OCCO3)C1 (centres undefined)	BRCA1 expr up 8.91µM
N=C1C(c2nc3ccccc3s2)=C(O)CN1Cc1ccco1	BRCA1 expr up 7.1µM
CC(C)(C)c1cc(O)c(C(C)(C)C)cc1O	VDR inh 28µM (no result: BRCA1 expr up, PLK1 PBD inh, Tb PFK inh)
CCOC(=O)C(NC(=O)c1ccccc1Cl)(Nc1sc2c(c1C(N)=O)CCC2)C(F)(F)F (centres undefined)	PLK1 PBD inh inconclusive
COc1ccc(C(=O)NC(=S)Nc2ccc(S(N)(=O)=O)cc2)cc1	none
Cc1cccc(OCC(=O)N/N=C2/SCC(=O)N2Cc2ccco2)c1	PLK1 PBD inh 11µM
CCOC(=O)c1c(NC(=O)c2c(C(=O)O)cccc2[N+](=O)[O-])sc2c1CCCC2	PLK1 PBD inh 12µM, VDR inh inconclusive
CC1=C(C(=O)N2CCOCC2)CC(CC(=O)NC2CCCCC2)C(=O)N1CCCN1CCCC1=O (centres undefined)	none (no result: VDR inh, Tb PFK inh)
CCN(CC)c1ccc(C(=C2C=CC(=[N+](CC)Cc3cccc(S(=O)(=O)[O-])c3)C=C2)c2ccc(N(CC)Cc3cccc(S(=O)(=O)O)c3)cc2)cc1	VDR inh 13µM (no result: BRCA1 expr up, PLK1 PBD inh, Tb PFK inh)
CCc1ccccc1S(=O)(=O)Cc1ccc(C(=O)NC2CCCC2)o1	none
CCN(CC)C(=O)Cc1c(OC)ccc2cc(Br)ccc12	VDR inh inconclusive
Cc1cc(Cl)ccc1C(O)c1ncc(-c2cccc(C(F)(F)F)c2)[nH]1 (centres undefined)	none (no result: VDR inh, Tb PFK inh)
CC1OC1c1ccc(-c2ccc(C3OC3C)cc2)cc1 (centres undefined)	BRCA1 expr up 5.01µM (no result: Tb PFK inh)
Cc1ccc(NC(=S)N2CCC(c3ccc(C)cc3)C2)cc1 (centres undefined)	BRCA1 expr up 11µM, PLK1 PBD inh 21µM, VDR inh inconclusive
CC(=O)n1cc(Nc2ccc([N+](=O)[O-])cc2)c2ccccc21	none
S=c1[nH]nc(C2CCCCC2)n1/N=C/c1ccccc1Cl	PLK1 PBD inh 13.4µM
CCNc1ncc2nc(-c3ccccc3)c(=O)n(Cc3cccc(OC)c3)c2n1	none (no result: BRCA1 expr up, PLK1 PBD inh, Tb PFK inh)
Cc1ccc(C(=O)NCCCc2ccccc2)c(C)c1	BRCA1 expr up inconclusive, PLK1 PBD inh 24µM
CN(C)C(=S)c1ccccc1	PLK1 PBD inh 21.2µM, VDR inh inconclusive
CCCNC1(C(N)=O)CCN(Cc2ccccc2)CC1	none (no result: Tb PFK inh)
O=[N+]([O-])c1cc([N+](=O)[O-])c2cc3ccccc3nc2c1	PLK1 PBD inh 0.42µM, VDR inh inconclusive
COc1ccc(CCCNC(=O)C2Cc3c(-c4cccc(NC(C)=O)c4)ccnc3O2)cc1 (centres undefined)	none (no result: VDR inh, Tb PFK inh)
CCOC(=O)c1sc(=S)n(-c2ccccc2)c1N	none
CCCCn1c(NC(=O)c2ccco2)c(S(=O)(=O)c2ccc(C)cc2)c2nc3ccccc3nc21	PLK1 PBD inh inconclusive, VDR inh inconclusive
CC(=O)c1ccc(OCCCC(=O)n2nnc3ccccc32)cc1	PLK1 PBD inh 21µM, VDR inh inconclusive
CCCCn1c(=O)[nH]c2nc3cc(N)ccc3nc2c1=O	BRCA1 expr up inconclusive, PLK1 PBD inh 4.7µM, VDR inh inconclusive
COc1ccc(/C=N/NC(=O)c2ccccc2OCc2ccccc2)c(OC)c1	none
Cc1ccc(S(=O)(=O)N2C[C@H]3[C@H]4C(=O)N(c5ccccc5)C(=O)[C@H]4C[C@H](OC(=O)Nc4cccs4)[C@@]3(O)C2)cc1	PLK1 PBD inh inconclusive (no result: VDR inh, Tb PFK inh)
COCc1nnc(NC(=O)c2cc(Cl)ccc2OC)s1	PLK1 PBD inh 29.9µM
CCSc1ccccc1C(=O)Nc1nc2ccccc2c(=O)[nH]1	none
CCc1nnc(NC(=O)c2ccc(S(=O)(=O)N(C)c3ccccc3)cc2)o1	PLK1 PBD inh 30µM
O=C1[C@H]2CCC=C[C@H]2[C@H](c2cccc(Br)c2)N1Cc1ccccc1	PLK1 PBD inh 21µM, VDR inh inconclusive
Cc1ccc(NC(=O)c2cc3ccccc3oc2=O)cc1S(=O)(=O)N(C)C	none
C=C(C)C1COc2cc3oc(=O)ccc3cc2O1 (centres undefined)	none (no result: BRCA1 expr up, PLK1 PBD inh, Tb PFK inh)

Screens (PubChem BioAssay)
